KDM4E inh = blocks human JMJD2E demethylase activity; JMJD2E catalytic domain, FDH-coupled NADH fluorescence (FDH is formaldehyde dehydrogenase); 230,000 tested, 1.6% active; Potency, µM (doses to about 57.1 µM), for the others: at the top dose activity change, negative = inhibition, usual class: inhibitors; B2RXH2; active means well fitted inhibition curve with a large enough effect, not every such curve was filed as active; inconclusive means small, poorly fitted or top-dose-only effect, or another doubt; inactive means no such curve, though single readings can be large or run the other way;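 further: potency means the concentration at half of the fitted maximal effect; 0% = wells with enzyme and -100% = buffer wells without enzyme; nearly all actives have a fitted effect of over 50% in size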
Target sequence (B2RXH2 1-337 limits assumed): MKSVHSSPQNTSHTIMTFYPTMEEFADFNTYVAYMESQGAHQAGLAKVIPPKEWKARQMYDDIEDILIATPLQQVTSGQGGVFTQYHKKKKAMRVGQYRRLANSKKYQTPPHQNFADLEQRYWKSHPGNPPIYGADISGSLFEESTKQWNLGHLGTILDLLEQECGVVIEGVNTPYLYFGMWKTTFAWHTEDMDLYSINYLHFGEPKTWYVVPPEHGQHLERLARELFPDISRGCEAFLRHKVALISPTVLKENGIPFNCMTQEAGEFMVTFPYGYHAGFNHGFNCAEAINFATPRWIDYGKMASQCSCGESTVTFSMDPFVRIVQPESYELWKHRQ
Tau fluor counter = counter-screen for tau fibril formation inhibitors; tau K18 P301L Alexa594 fluorescence, heparin fibrillization; Potency, µM (doses to about 57.7 µM), for the others: top-dose activity change, negative = decrease; 280,000 tested, 0.93% active; further: potency means the concentration at half of the fitted maximal effect; on the % scale 0 is the no-effect control and ±100 the full control effect; nearly all actives have a fitted effect of over 55% in size
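Human tau K18 P301L (15 uM unlabeled, 0.24 uM Alexa 594-labeled) in 100 mM sodium acetate pH 7 with 20 uM heparin, 6 hr at 37 C. ThT 30 uM added, 1 hr ambient; Alexa 594 FP and total fluorescence read at 555/632 nm.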
Tau fibril FP = blocks human tau fibril formation measured by polarization; 280,000 tested, 0.39% active; Potency, µM (titrated, usually from 57.7 µM), for inactives: top-dose activity, negative = inhibition, usual class: inhibitors; K18 P301L tau heparin fibrillization, Alexa594 FP, 6 h; further: potency means the concentration at half of the fitted maximal effect; on the % scale 0 is the no-effect control and ±100 the full control effect; nearly all actives have a fitted effect of over 55% in size
Target sequence (P10636 561-689 P618L limits assumed): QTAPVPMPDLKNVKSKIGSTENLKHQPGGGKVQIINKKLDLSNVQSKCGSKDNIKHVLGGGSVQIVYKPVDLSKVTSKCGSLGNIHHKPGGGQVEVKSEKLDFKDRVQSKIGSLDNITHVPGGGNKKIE
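Recombinant K18 P301L […], labeled with Alexa 594 at 0.24 uM over 15 uM unlabeled; heparin inducer 20 uM final; 37 C, 6 hr; FP endpoint.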
ALDH1A1 inh-1 = blocks purified human ALDH1A1 activity | P00352 | Purified ALDH1A1, NADH fluorescence, propionaldehyde substrate | Potency, µM (highest dose often 75.3 µM), for the others: at the highest dose activity, negative = inhibition, actives largely listed as inhibitors | 220,000 tested, 7.3% active | AID 1030; active means well fitted inhibition curve with a large enough effect, not every such curve was filed as active; inconclusive means small, poorly fitted or top-dose-only effect, or another doubt; inactive means no such curve, though single readings can be large or run the other way;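 further: potency means the concentration at half of the fitted maximal effect; plate controls were no enzyme wells and a reference inhibitor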
Tau ThT inhib = tau fibrillization inhibition (ThT binding) | recombinant tau K18 P301L (four-repeat tau fragment), heparin-induced fibrillization, ThT fluorescence | AID 1460 | P10636 | 270,000 tested, 2.1% active | Potency, µM (titrated, usually from 57.4 µM), without a hit: at the highest dose activity, negative = inhibition, actives largely listed as inhibitors; further: potency means the concentration at half of the fitted maximal effect; on the % scale 0 is the no-effect control and ±100 the full control effect; nearly all actives have a fitted effect of over 55% in size
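Recombinant human tau K18 fragment […] carrying P301L, 15 uM unlabeled plus 0.24 uM Alexa 594-labeled, was fibrillized with 20 uM heparin in 100 mM sodium acetate pH 7 for 6 hr at 37 C; 30 uM ThT fluorescence read after 1 hr.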
HPGD inh = inhibitors of human 15-hydroxyprostaglandin dehydrogenase (HPGD); purified HPGD, NADH fluorescence kinetic, PGE2 substrate; 150,000 tested, 4.3% active; Potency, µM, inactives show at the highest dose activity change, negative = inhibition, most hits filed as inhibitors; active means well fitted inhibition curve with a large enough effect, not every such curve was filed as active; inconclusive means small, poorly fitted or top-dose-only effect, or another doubt; inactive means no such curve, though single readings can be large or run the other way; further: potency means the concentration at half of the fitted maximal effect; on the % scale 0 is the no-effect control and ±100 the full control effect
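NADH formation kinetics: reaction with 30 uM PGE2 and 1 mM NAD+ (final), 20 nM enzyme, Tris-HCl pH 8 with Tween 20, after 15 min compound preincubation at room temperature. Fluorescence change, last versus first of five reads.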
HPGD inh conf = confirmation of human HPGD inhibitors; shares compounds with HPGD inh; recombinant HPGD, NADH fluorescence, PGE2 substrate; Potency, µM (titrated, usually from 57.1 µM), for the others: at the top dose activity change, negative = inhibition, hits mostly inhibitors; 90 tested, 90% active; calls by dose curve
ALDH1A1 inh-2 = Blocks ALDH1A1 NADH production, follow-up; shares compounds with ALDH1A1 inh-1; purified ALDH1A1, NADH fluorescence, propionaldehyde/NAD+; AID 493210; Potency, µM (titrated, usually from 57.1 µM), inactives show at the top dose activity change, negative = inhibition, actives largely listed as inhibitors; 90 tested, 90% active; calls by dose curve
Active calls of the source: *; ? = inconclusive; · = no result shown; [ ] = another dose, or the depositor's remark. Only some compounds are listed: those with a hit (about 9.9% of all), similar ones and a draw of the others. Unless noted, the call rests on the fitted dose curve; in most records, active means well fitted curve in the direction sought with a large enough effect; inconclusive means small, poorly fitted or top-dose-only effect, or another doubt; inactive means no such curve, though single readings can be large; an effect the other way counts as inactive or inconclusive.

SMILES	KDM4E inh	Tau fluor counter	Tau fibril FP	ALDH1A1 inh-1	Tau ThT inhib	HPGD inh	others
CN[C@@H](C)[C@H](O)c1ccccc1	3.5µM*	?	?	0.5µM*	?	0.79µM*	HPGD inh conf=1.4µM*;ALDH1A1 inh-2=0.45µM*
CC(C)(O)C1C2OC(=O)C1[C@]1(O)C[C@H]3O[C@]34C(=O)O[C@H]2[C@]14C (some centres not stated) (tested in a mixture with another compound)	4%	-4%	-1%	3%	-6%	5%
COc1ccc2c(c1)CCC1[C@@H]2CCC2(C)[C@@H](NCCCCCCN3C(=O)C=CC3=O)CC[C@@H]12 (some centres not stated)	-8%	-19%	-13%	0.11µM*	?	-5%	ALDH1A1 inh-2=0.5µM*
C[C@H](CC(C#N)(c1ccccc1)c1ccccc1)N1CCCCC1	·	·	·	11%[13.5 µM]	·	-2%
ClC(Cl)c1ccccc1	·	·	·	-7%	·	-1%
O=C1C=CC(=O)C=C1	-11%	-11%	-2%	?	-6%	-23%
Cc1cc(/C=C2\C(=O)NC(=O)N(c3ccc(F)cc3)C2=O)c(C)n1-c1ccc(C(=O)O)cc1	-5%	-20%	-13%	7.9µM*	?	·
Oc1c(Br)cc(Br)cc1Br	·	·	·	-1%	·	-9%
Nc1cc(Cl)ccc1Cl	·	·	·	-3%	·	-1%
COC(=O)c1ccccc1OP1(=O)COc2ccccc2OC1	2%	3%	0%	9%	-5%	-22%
CCCCC/C=C\C/C=C\C/C=C\C/C=C\CCCC(=O)Nc1ccc(O)cc1	6%	14µM*[quencher]	?	?	?	35µM*
O=[N+]([O-])CCO	·	·	·	18µM*	·	-11%
O=P1(Nc2ccc(F)cc2)COc2ccccc2OC1	7%	-1%	-1%	-4%	-10%	1.1µM*	HPGD inh conf=1µM*
CCN(CC)CCN=Cc1c(O)n(Cc2ccccc2)c(=O)[nH]c1=O	-4%	4%	8%	8%	0%	35µM*
CCC(C)C(=O)OC1C[C@@]2(C)C(c3ccoc3)OC(=O)CC23OC2(C)OC34C(OC(=O)C(C)C)[C@]3(O)C(OC(=O)C5(C)OC5C)[C@]5(C)CC3(O)[C@](C)(C5CC(=O)OC)C14O2 (some centres not stated)	-7%	-8%	3%	1%	-13%	-2%
OC1(c2ccc(F)cc2)CC2CCC(C1)N2Cc1nnnn1C1CCCC1 (configuration not stated)	5%	-7%	-12%	2µM*	0%	-2%
CN(CCc1ccccn1)Cc1ccc(Cl)cc1	?	4%	3%	-3%	8%	-10%
CCC(CC)NC1CCCCC1OC (configuration not stated)	?	4%	5%	-10%	6%	3%
Fc1ccc(Cn2nnnc2CN2CCC(n3nnc4cc(C(F)(F)F)ccc43)CC2)cc1	0%	-18%	1%	·	-8%	·
O=C(O)CC1OCC=C2CN3CCC45c6ccccc6NC4C1C2CC35 (configuration not stated)	-10%	-5%	0%	·	-3%	·
Cc1ccc(-n2sc3ccccc3c2=O)cc1	28µM*	-21%	?	10µM*	32µM*	0.63µM*	HPGD inh conf=0.56µM*
CCc1nc2ccccc2c(=O)n1-c1ccccc1[N+](=O)[O-]	2%	-2%	-2%	?	1%	-9%
O=C1NC(=S)N(C2CC2)C(=O)/C1=C/c1ccc2c(c1)CCN2CCCCl	?	-18%	?	0.89µM*	?	11µM*
COc1cc(O)c(C(=O)O)c(-c2cc(O)c(O)cc2C)c1	14µM*	?	?	·	25µM*	·
O=c1oc(Cl)c(Cl)c2ccccc12	4%	-19%	?	0.56µM*	11µM*	-12%	ALDH1A1 inh-2=0.25µM*
SMILES	KDM4E inh	Tau fluor counter	Tau fibril FP	ALDH1A1 inh-1	Tau ThT inhib	HPGD inh	others
CSc1ccc2c(c1)c(CCN)c(C)n2Cc1ccccc1Cl	·	·	·	18%[13.5 µM]	·	-10%
O=C(O)C(Oc1nc(=S)[nH]c(=S)[nH]1)(c1ccc(Cl)cc1)c1ccc(Cl)cc1	·	·	·	4%[13.5 µM]	·	-6%
CC/C=C\C/C=C\C/C=C\C/C=C\C/C=C\CCCC(=O)NC(C)C(=O)O (configuration not stated)	11%	-6%	-2%	-16%	-13%	-6%
CC(C)N(C(=O)CCl)c1ccccc1	-2%	-7%	-4%	0.028µM*	-15%	-6%	ALDH1A1 inh-2=0.05µM*
CC(=O)O[C@H]1C[C@@H](O[C@@H]2[C@H](C)O[C@H](O[C@@H]3[C@H](C)O[C@H](O[C@@H]4CC[C@@]5(C)[C@@H](CC[C@]6(C)[C@]5(C)C[C@H](O)[C@]5(C)[C@@H](C7=CC(=O)OC7)CC[C@@]56O)C4)C[C@@H]3O)C[C@@H]2O)O[C@@H](C)[C@H]1O[C@H]1O[C@@H](CO)[C@@H](O)[C@@H](O)[C@@H]1O	6%[25.5 µM]	·	·	25%[20.9 µM]	·	-12%
COC(=O)C(O)(c1ccc(NC(=S)NC(=O)c2ccccc2)cc1)C(F)(F)F (configuration not stated)	10%	-26%	-4%	25µM*	-12%	-6%
CCC(C=C[C@@H]1OC(=O)C=C[C@H]1C)=C[C@H](C)CC=CC(C)=C[C@@H](C)C(=O)[C@@H](C)[C@H](O)[C@@H](C)CC(C)=CC(=O)O	·	-2%[2.34 µM]	5%[2.34 µM]	0.22µM*	3%[2.31 µM]	0%	ALDH1A1 inh-2=1.1µM*
COc1ccc(-n2c(=S)[nH]c3c(sc(=S)n3-c3ccccc3)c2=O)c(OC)c1	-7%	-18%	?	3.2µM*	32µM*	·

Screening data: PubChem, National Center for Advancing Translational Sciences (NCATS)
